Reference: PubChem BioAssay AID2061166 (Soto Lab, Mitchell Center for Alzheimers Disease and …, 2025)
Calls of active or inactive are those of the source.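 How the source made its calls: active means mean tau seeding fluorescence area under 1% of vehicle, meaning inhibition above a set limit; inactive means the rest.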

Molecular target: Microtubule-associated protein tau (Homo sapiens) (UniProt P10636)
Assay: inhibitors of seeded tau aggregation, primary screen, biochemical, seed amplification, ThT fluorescence (AID 2061166)
Settings: Recombinant tau seeded by AD brain, ThT fluorescence AUC; at 100 µM; active compounds read high

Sequence of Microtubule-associated protein tau (Homo sapiens) (P10636 whole entry, looked up): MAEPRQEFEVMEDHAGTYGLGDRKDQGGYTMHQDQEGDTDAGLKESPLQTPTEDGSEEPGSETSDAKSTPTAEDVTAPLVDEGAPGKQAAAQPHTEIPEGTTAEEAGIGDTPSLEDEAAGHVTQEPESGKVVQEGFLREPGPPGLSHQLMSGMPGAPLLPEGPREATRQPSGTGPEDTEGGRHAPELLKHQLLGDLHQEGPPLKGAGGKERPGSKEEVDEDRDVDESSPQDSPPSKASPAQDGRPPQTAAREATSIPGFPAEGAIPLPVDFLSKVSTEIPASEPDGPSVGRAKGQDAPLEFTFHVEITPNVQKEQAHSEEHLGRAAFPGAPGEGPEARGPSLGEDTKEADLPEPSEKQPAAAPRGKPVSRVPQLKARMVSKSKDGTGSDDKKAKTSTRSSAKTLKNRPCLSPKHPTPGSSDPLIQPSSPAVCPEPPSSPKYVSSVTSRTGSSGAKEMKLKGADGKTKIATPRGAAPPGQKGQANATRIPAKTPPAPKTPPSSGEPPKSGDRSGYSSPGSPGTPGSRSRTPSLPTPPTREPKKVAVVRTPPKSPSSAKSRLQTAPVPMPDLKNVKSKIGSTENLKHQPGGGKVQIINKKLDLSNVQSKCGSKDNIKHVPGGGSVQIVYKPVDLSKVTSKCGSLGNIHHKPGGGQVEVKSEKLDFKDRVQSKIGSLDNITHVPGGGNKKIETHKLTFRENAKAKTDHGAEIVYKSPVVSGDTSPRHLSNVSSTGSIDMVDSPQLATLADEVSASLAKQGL

Structure (SMILES) | inhibition
Cn1cc(C2=C(c3cn(C4CCN(Cc5ccccn5)CC4)c4ccccc34)C(=O)NC2=O)c2ccccc21 | 18.6% (inactive)
COc1ccc2c(c1)[nH]c1c(C)nccc12 | 35.5% (inactive)
O=C1C=C2C=CC3CC2(O1)C1CCCCN31 (configuration not stated) | 17% (inactive)
O=c1c2ccccc2[se]n1-c1ccccc1 | 51.6% (inactive)
Cc1cccc(C(C)c2cnc[nH]2)c1C (configuration not stated) | 17.4% (inactive)
O=C(CS(=O)C(c1ccccc1)c1ccccc1)NO (configuration not stated) | 7.82% (inactive)
COc1ccc2c3c([nH]c2c1)C(C)=NCC3 | 11.8% (inactive)
c1cncc(C2=NCCC2)c1 | 32.6% (inactive)
COc1ccc(C(=O)O)cc1OC | 11.4% (inactive)
Cn1c(CCCC(=O)O)nc2cc(N(CCCl)CCCl)ccc21 | 48% (inactive)
COc1ccc(C(CN(C)C)C2(O)CCCCC2)cc1 (configuration not stated) | 40.8% (inactive)
CNC(=O)Oc1cccc2ccccc12 | 63.7% (inactive)
